A selection: hits, their analogues and other compounds. The true share with any hit is near 0.3%.
NPYLR7 ag: activates Aedes aegypti NPYLR7 receptor; HEK293T NPYLR7/Galpha15, GCaMP6s calcium fluorescence; activation, % at 10 µM; 270,000 compounds, 0.15% hits; in the data active means activation above about 40%;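 further: 0% = vehicle and 100% = reference agonist at the receptor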
hcGAS inh: blocks human cGAS activity | inhibition, % at 12.5 µM | recombinant h-cGAS, ATP depletion, Kinase-Glo luminescence | AID 1259398 | 290,000 compounds, 0.081% hits;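 further: 0% = vehicle reaction and 100% = reaction without DNA for no activity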
mcGAS lum: mouse cGAS inhibition by luminescence; Q8C6L5; recombinant cGAS, Kinase-Glo ATP depletion luminescence; inhibition, % at 12.5 µM; 160,000 compounds, 0.15% hits; AID 1259399;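 further: 0% = negative control wells and 100% = reference inhibitor with no enzyme activity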
Target sequence (Q8C6L5 whole entry, looked up): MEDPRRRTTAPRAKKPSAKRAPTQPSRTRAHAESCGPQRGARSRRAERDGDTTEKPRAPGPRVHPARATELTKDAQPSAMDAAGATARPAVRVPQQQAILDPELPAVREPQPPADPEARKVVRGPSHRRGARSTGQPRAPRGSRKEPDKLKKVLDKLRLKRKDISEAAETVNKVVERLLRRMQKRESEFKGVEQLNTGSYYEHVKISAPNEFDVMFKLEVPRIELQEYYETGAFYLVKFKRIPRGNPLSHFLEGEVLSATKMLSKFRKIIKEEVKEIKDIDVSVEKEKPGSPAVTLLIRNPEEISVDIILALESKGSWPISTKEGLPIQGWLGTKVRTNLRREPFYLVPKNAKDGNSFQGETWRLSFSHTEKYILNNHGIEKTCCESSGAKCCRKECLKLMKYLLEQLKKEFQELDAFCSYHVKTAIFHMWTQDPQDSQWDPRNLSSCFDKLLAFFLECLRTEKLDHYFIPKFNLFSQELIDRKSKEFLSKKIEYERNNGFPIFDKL
Active calls of the source: *. Unless noted, no stated cut-off is given here; in the data, active means inhibition above about 40%; inactive means the rest.

Results for CC(C)=CCO[C@@H]1COCC[C@H]1NC(=O)N1CCOCC1 ?
hcGAS inh: -14; mcGAS lum: -6

How did NCCNc1ccc2c3c(cccc13)C(=O)N(c1ccc(Cl)cc1)C2=O do in these assays?
NPYLR7 ag: 104*; hcGAS inh: 4

What do the screens show for `CC1CCN(CCNC(=O)c2ccc(Br)cc2)CC1`?
NPYLR7 ag: 0; hcGAS inh: -18

How did CCN1CCN(Cc2c(O)ccc3c2O/C(=C\c2cc4cc(Br)ccc4o2)C3=O)CC1 do in these assays?
NPYLR7 ag: 79*; hcGAS inh: -7; mcGAS lum: -3

How did Nc1c(O)ccc2c1C(=O)c1ccccc1C2=O do in these assays?
NPYLR7 ag: 2; hcGAS inh: -7; mcGAS lum: -6

How did Cn1c(=O)[nH]c2nnc(-c3cccnc3)nc2c1=O do in these assays?
NPYLR7 ag: -6; hcGAS inh: 41*; mcGAS lum: 58*

Results for C=c1c(C#N)c2[nH]c(N)c(C#N)c(C)c-2/c1=C\c1ccc(C(=O)OC)cc1 ?
NPYLR7 ag: 7; hcGAS inh: -4; mcGAS lum: -1

Results for COc1cccc(N/C=C(\C#N)C(=O)N2CCOCC2)c1 ?
NPYLR7 ag: -1; hcGAS inh: -3

How did COc1ccc(/C=C2\Oc3c(ccc4c3CN(C3CC3)CO4)C2=O)cc1 do in these assays?
NPYLR7 ag: 3; hcGAS inh: -4; mcGAS lum: -8

Results for COc1ccc(/C=C2\Oc3c(ccc4c3CN(C3CCS(=O)(=O)C3)CO4)C2=O)cc1 (centres undefined) ?
NPYLR7 ag: 68*; hcGAS inh: -5; mcGAS lum: -6

What do the screens show for `Cc1ccc(Cl)cc1NC(=O)Cn1c2ccccc2c(=O)c2ccccc21`?
NPYLR7 ag: -1; hcGAS inh: 1

Results for Cc1noc(C)c1-n1c(C2CCCCC2)n[nH]c1=O ?
NPYLR7 ag: 19; hcGAS inh: -4; mcGAS lum: -12

Results for COc1cccc(-c2cc(C(=O)Nc3cccc4c3C(=O)c3ccccc3C4=O)c3ccccc3n2)c1 ?
NPYLR7 ag: 10; hcGAS inh: -6; mcGAS lum: -2

How did Cc1nn(C)cc1C(C)NC(=O)c1ccc(OC2CCN(CCc3ccccc3)CC2)cc1 (centres undefined) do in these assays?
NPYLR7 ag: -1; hcGAS inh: -2; mcGAS lum: 1

What do the screens show for `CNC(=O)NC(=O)CCN1CC(c2ccccc2Cl)c2c([nH]c3ccccc23)C1C` (centres undefined)?
NPYLR7 ag: 41*; hcGAS inh: 1

Results for COC(=O)C1=C(C)NC(C)=C(C(=O)OCC(C)C)C1c1ccccc1[N+](=O)[O-] (centres undefined) ?
NPYLR7 ag: -6; hcGAS inh: 5; mcGAS lum: 58*

What do the screens show for `COC(=O)c1cc(CNC(=O)c2ccccc2F)cc(NC(=O)c2ccco2)c1`?
NPYLR7 ag: 7; hcGAS inh: -6

What do the screens show for `N#CC1C(=N)SC(=N)C(C#N)C1c1cccc(Cl)c1Cl` (centres undefined)?
NPYLR7 ag: 14; hcGAS inh: -2; mcGAS lum: 18

Results for Cc1cccc(CC(=O)Oc2coc(CSc3nc(C)cc(C)n3)cc2=O)c1 ?
NPYLR7 ag: -15; hcGAS inh: 2; mcGAS lum: 26

What do the screens show for `COc1ccc(-c2cccc(-c3ccc(NC(=O)c4oc5ccccc5c4C)cc3)n2)cc1`?
NPYLR7 ag: 43*; hcGAS inh: -3; mcGAS lum: -6

What do the screens show for `CCOc1cc(-c2nccn2CCc2nc(C)cc(C)n2)ccc1O`?
NPYLR7 ag: 4; hcGAS inh: -2; mcGAS lum: -8

How did CC1C(=O)N(c2cccc(F)c2)CCN1C(=O)C1CC1 (centres undefined) do in these assays?
NPYLR7 ag: 44*; hcGAS inh: 2; mcGAS lum: -1

How did O=C(NCc1cccs1)c1cncn1-c1cccc(-c2cccc(OC(F)(F)F)c2)c1 do in these assays?
NPYLR7 ag: 3; hcGAS inh: -1; mcGAS lum: -4

Results for COc1ccc(CN2CCN(Cc3cccn3-c3ncccn3)CC2CCO)c(F)c1 (centres undefined) ?
NPYLR7 ag: -5; hcGAS inh: 1

How did CCOC(=O)N1CCN(c2ccc(/C=C(\C#N)c3nc4ccccc4[nH]3)o2)CC1 do in these assays?
NPYLR7 ag: 102*; hcGAS inh: -7

Results for CC(C)C(C(=O)O)n1c(O)c(C2=c3cc(Br)ccc3=NC2=O)sc1=S (centres undefined) ?
NPYLR7 ag: -1; hcGAS inh: -1; mcGAS lum: -1

Results for O=S(=O)(c1ccsc1)N1CCC(CO)(Cc2ccccc2Cl)CC1 ?
NPYLR7 ag: -10; hcGAS inh: 4; mcGAS lum: 1

Compound activity (PubChem BioAssay)
